Six molecules from PubChem BioAssay can be followed below.

Activity calls are given as the source filed them.

One assay deals with Albumin (Bos taurus) (UniProt P02769). Description: compounds binding labelled BSA control protein – biochemical, small-molecule microarray, Alexa647 label, 635/667 nm fluorescence, artefact control for SMM control protein annotation, profiling panel (AID 1118).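 Also: score merges 667 nm emission intensity and signal-to-noise per printed compound spot.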 As to conditions: BSA-A647 binding, fluorescence 635 nm, higher = more signal.
Assay [1] is described as follows: probe aXIP binding to arrayed compounds – biochemical, NeuroSMM set, 635/667 nm fluorescence, primary screen (AID 1119).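 Also: probe is the protein aXip251-270 applied at 1 µg/mL to compound-printed slides; binding of probe to printed compounds measured as 667 nm fluorescence plus signal to noise.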 The following applies: small-molecule microarray, higher = more signal, called active from +8 up or from −8 down.
Assay [2] can be described thus: probe aNOTCH3 binding on compound microarray – biochemical, small-molecule microarray, 635/667 nm fluorescence, primary screen (AID 1120).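 Also: probe is a biotin-tagged antibody raised against NOTCH3 rather than NOTCH3 protein; score merges spot fluorescence near 667 nm with spot signal to noise.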 As to conditions: higher = more signal.
Assay [3] can be described thus: probe aNOTCH2 binding on compound microarray – biochemical, small-molecule microarray, 635/667 nm fluorescence, primary screen (AID 1121).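 Also: score merges feature fluorescence read at 667 nm with its signal to noise.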 The following applies: higher = more signal.
The target of assay [4] is Carbonic anhydrase 2 (Homo sapiens) (UniProt P00918). The assay is described as follows: compounds binding carbonic anhydrase 2 – biochemical, small-molecule microarray, Alexa647-labelled CAII, profiling panel (AID 1122). The following applies: CAII-A647 binding fluorescence, higher = more signal.
Assay [5] can be described thus: COS7 lysate on small-molecule microarray, probe aHis, 635 nm (AID 1123).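 Also: z-score combines 667nm fluorescence intensity with signal-to-noise per printed compound spot.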 As to conditions: COS7 cell lysate, fluorescence, higher = more signal.
Assay [6] can be described thus: probe aLAP1 signal on lysate-treated microarray – cell lysate, small-molecule microarray, COS7 lysate, primary screen (AID 1124).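 Also: lysate comes from COS7 cells expressing LAP1 and is applied at 0.3 µg/mL; score merges spot fluorescence near 667 nm with signal-to-noise over triplicate slides.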 The following applies: probe aLAP1, fluorescence, higher = more signal.
The subject of the next assay is Sam68 (KHDRBS1). Description: compounds binding KHDRBS1 protein – biochemical, small-molecule microarray, 635 nm fluorescence, primary screen (AID 1125).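 Also: score merges 667 nm channel intensity with signal to noise over triplicate slides.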 As to conditions: higher = more signal.
The subject of assay [7] is Chordin-like protein 2 (CHRDL2). The assay is described as follows: compounds binding chordin-like 2 – biochemical, small-molecule microarray, 635 nm fluorescence, primary screen (AID 1126).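 Also: printed compound slides probed with Chrdl2 protein at 4 µg/mL for 1 h at 4 C; score merges 667 nm emission intensity with signal to noise over three replicate slides.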 As to conditions: fluorescence 635 nm, higher = more signal.
Assay [8] has as its target Concanavalin-A (Canavalia ensiformis) (UniProt P02866). The assay is described as follows: compounds binding concanavalin A lectin – biochemical, small-molecule microarray, Alexa647 label, 635 nm, artefact control for SMM control protein annotation, primary screen (AID 1127).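 Also: z combines 667 nm emission intensity with signal-to-noise across three replicate slides.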 The following applies: ConA-A647 binding fluorescence, higher = more signal.
Assay [9] can be described thus: compounds binding Alexa647 anti-His antibody – biochemical, small-molecule microarray, 635 nm fluorescence, artefact control for SMM control protein annotation, primary screen (AID 1128).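 Also: score merges feature fluorescence with signal-to-noise for each printed compound spot.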 As to conditions: higher = more signal.
Assay [10] concerns Human papillomavirus type 1a E7 protein (residues 1-88). Description: HPV1a E7 small-molecule binders, primary screen, biochemical, small-molecule microarray, residues 1-88, 635 nm (AID 1129). As to conditions: small-molecule microarray binding, fluorescence 635 nm; higher = more signal.
Assay [11] addresses Focal adhesion kinase 1 (Homo sapiens) (UniProt Q05397). The assay is described as follows: PTK2 protein binding on printed compound slides – biochemical, small-molecule microarray, 635/667 nm fluorescence, BSA, DTT, primary screen (AID 1130).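 Also: composite of spot emission at 667 nm and signal to noise over triplicate slides.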 The following applies: 635 nm fluorescence, higher = more signal.
The subject of assay [12] is Fibrinogen (Alexa647-labelled). Description: Alexa647-fibrinogen binding to printed small molecules – biochemical, small-molecule microarray, 635/667 nm fluorescence, artefact control for SMM control-protein annotation, profiling panel (AID 1131).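 Also: z-score merges 667 nm fluorescence with per-spot signal-to-noise over triplicate slides.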 The following applies: fibrinogen-A647 binding fluorescence, higher = more signal.
Assay [13] addresses Follistatin (Homo sapiens) (UniProt P19883). The assay is described as follows: FST protein binding to printed compounds – biochemical, small-molecule microarray, 635/667 nm fluorescence, primary screen (AID 1132). As to conditions: 635 nm fluorescence, higher = more signal.
Assay [14] concerns the target Fibroblast growth factor 2 (Homo sapiens) (UniProt P09038). The assay is described as follows: basic fibroblast growth factor binding to printed compounds – biochemical, small-molecule microarray, 635/667 nm fluorescence, primary screen (AID 1133). The following applies: FGF2, fluorescence 635/667, higher = more signal.
Assay [15] is described as follows: JC-1 mitochondrial potential readout, lung cancer cells – cell-based, A549, JC-1 fluorescence, basal, 24 h, 100 nL, profiling panel (AID 1138).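 Also: A549 lung adenocarcinoma cells under basal conditions with no added stimulus; test concentration not given here.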 The following applies: higher = more signal.
Another assay has as its system Lefty1. Description: Lefty1 protein binding to printed compounds – biochemical, small-molecule microarray, 635/667 nm fluorescence, primary screen (AID 1139). As to conditions: fluorescence 635/667, higher = more signal.
For assay [16], the system named is wheat germ agglutinin (Triticum aestivum), Alexa647-labelled. Description: Alexa647-WGA lectin binding to printed small molecules – biochemical, small-molecule microarray, 635/667 nm fluorescence, artefact control for SMM control-protein annotation, profiling panel (AID 1140).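 Also: score merges 667 nm feature emission with signal to noise over triplicate slides.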 As to conditions: WGA-A647 binding, 635 nm fluorescence, higher = more signal.
The target of assay [17] is Luciferin 4-monooxygenase (Photinus pyralis) (UniProt P08659). Description: inhibition of purified Photinus pyralis luciferase – biochemical, luminescence, purified enzyme, 2006 set, primary screen (AID 1141).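 Also: cell-free assay with purified firefly luciferase at 100 ng per well in PBS; test concentration not given here.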 As to conditions: purified firefly luciferase, SteadyGlo luminescence, 30 min; higher = more signal, called active from +8 up or from −8 down.
Luciferin 4-monooxygenase (Photinus pyralis), sequence (P08659 whole entry, looked up): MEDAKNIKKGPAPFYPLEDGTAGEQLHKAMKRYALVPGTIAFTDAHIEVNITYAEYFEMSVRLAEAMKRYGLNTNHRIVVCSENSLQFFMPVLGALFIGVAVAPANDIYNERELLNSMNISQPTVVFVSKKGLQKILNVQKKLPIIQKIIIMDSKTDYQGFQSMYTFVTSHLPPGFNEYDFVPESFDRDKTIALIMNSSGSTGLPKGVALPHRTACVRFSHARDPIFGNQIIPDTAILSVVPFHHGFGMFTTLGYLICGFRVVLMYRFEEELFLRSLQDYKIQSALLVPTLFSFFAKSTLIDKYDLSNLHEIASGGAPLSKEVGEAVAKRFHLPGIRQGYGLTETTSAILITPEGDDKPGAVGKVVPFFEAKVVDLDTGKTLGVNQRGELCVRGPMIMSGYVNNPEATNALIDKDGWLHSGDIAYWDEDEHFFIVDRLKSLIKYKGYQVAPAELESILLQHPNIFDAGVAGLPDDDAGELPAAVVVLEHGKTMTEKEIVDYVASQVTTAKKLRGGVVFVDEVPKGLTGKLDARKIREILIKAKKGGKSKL

Concanavalin-A (Canavalia ensiformis), sequence (P02866 whole entry, looked up): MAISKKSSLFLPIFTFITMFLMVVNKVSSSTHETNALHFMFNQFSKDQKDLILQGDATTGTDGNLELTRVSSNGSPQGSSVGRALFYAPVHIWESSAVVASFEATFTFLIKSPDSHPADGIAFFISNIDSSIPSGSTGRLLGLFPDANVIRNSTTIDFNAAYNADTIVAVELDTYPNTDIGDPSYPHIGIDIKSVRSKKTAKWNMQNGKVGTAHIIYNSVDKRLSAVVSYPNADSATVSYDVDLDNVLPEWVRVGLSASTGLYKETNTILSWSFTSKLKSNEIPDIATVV
Follistatin (Homo sapiens), sequence (P19883 whole entry, looked up): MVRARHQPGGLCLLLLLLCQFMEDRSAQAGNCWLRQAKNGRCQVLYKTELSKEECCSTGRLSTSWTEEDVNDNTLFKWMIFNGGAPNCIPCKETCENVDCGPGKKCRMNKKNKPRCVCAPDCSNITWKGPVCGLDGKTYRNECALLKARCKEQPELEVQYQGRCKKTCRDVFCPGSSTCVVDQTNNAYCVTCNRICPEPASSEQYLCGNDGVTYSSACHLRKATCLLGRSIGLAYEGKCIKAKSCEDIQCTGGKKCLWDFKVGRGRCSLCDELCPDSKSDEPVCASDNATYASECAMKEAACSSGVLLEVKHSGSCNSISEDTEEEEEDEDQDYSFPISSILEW
Focal adhesion kinase 1 (Homo sapiens), sequence (Q05397 whole entry, looked up): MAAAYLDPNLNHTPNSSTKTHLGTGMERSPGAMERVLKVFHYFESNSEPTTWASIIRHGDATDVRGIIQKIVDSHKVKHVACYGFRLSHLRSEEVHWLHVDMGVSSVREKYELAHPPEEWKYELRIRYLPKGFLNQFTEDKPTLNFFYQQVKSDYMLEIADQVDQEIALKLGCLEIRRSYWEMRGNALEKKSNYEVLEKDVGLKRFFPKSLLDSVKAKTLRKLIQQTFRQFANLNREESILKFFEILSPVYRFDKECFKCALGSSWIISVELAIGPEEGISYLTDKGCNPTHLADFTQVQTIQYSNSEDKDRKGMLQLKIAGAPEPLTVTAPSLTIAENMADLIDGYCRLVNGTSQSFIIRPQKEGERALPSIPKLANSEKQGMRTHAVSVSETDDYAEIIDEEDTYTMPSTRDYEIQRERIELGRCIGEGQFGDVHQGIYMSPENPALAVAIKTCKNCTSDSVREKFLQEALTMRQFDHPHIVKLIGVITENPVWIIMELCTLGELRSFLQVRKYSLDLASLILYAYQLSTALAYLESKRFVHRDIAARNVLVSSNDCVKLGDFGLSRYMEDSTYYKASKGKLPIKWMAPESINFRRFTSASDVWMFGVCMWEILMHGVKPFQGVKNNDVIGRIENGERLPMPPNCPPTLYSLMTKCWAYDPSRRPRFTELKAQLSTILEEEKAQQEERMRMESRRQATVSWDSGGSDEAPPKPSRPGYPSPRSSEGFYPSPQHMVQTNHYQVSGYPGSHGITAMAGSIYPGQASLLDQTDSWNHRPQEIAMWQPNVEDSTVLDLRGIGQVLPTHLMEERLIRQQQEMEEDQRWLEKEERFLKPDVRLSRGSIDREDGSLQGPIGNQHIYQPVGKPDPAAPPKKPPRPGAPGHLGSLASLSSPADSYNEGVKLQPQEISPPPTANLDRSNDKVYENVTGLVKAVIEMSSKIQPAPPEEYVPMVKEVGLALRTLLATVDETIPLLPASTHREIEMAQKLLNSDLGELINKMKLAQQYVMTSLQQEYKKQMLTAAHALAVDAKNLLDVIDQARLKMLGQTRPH
Albumin (Bos taurus), sequence (P02769 whole entry, looked up): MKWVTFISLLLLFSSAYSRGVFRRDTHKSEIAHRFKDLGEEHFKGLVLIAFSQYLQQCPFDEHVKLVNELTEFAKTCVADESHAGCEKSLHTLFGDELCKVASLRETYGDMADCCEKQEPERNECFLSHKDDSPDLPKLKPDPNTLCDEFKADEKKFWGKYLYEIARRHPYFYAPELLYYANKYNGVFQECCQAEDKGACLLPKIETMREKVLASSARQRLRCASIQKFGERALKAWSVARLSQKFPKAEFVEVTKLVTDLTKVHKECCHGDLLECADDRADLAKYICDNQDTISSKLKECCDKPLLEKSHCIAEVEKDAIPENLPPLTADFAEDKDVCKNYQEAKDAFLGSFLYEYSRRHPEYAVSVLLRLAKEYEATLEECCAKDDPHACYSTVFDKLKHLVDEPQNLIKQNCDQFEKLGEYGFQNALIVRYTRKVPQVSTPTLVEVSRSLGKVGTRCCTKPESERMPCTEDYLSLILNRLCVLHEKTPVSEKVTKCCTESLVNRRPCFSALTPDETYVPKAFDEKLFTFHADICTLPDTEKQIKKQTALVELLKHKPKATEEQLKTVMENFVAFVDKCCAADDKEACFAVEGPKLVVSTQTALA
Fibroblast growth factor 2 (Homo sapiens), sequence (P09038 whole entry, looked up): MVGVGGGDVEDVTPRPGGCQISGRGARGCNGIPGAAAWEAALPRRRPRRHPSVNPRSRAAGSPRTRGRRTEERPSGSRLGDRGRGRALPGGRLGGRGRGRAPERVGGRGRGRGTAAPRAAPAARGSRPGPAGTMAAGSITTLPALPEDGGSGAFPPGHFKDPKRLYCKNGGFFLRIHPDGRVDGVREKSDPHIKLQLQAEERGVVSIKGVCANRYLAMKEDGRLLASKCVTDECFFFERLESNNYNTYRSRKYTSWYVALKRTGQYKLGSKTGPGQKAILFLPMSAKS

On to `COc1ccc(O[C@H]2C=C[C@@H](c3ccccc3)O[C@@H]2CO)cc1`, for which the composite z-score with Albumin (Bos taurus) is -0.311; in [2], 0.0762; in [3], -0.104; in assay [4] it was 0.131; in [5], -0.209; in [6], 0.0797. In addition, the composite z-score in the assay with Sam68 (KHDRBS1) was -0.713; in assay [7], 0.495; in assay [8] it was 0.304; in assay [9], -0.457; in assay [10], -0.145; in assay [11] it was -0.363. Besides, the composite z-score in assay [12] was -0.0957; in [13] it was 0.36; in assay [14], 0.363; in the assay on Lefty1, 0.479; in [16], -0.126. Moreover, the composite Z-score in assay [1] is -0.0521 (inactive). Further, the z-score in assay [15] was 0.319; in assay [17], -0.162 (inactive).
Turning to `CO[C@@H]1COC(=O)[C@H](CCSC)NC(=O)CC=C[C@@H](C)COC(=O)[C@@H]2CCCN2C(=O)CC=C[C@H]1C`, the composite z-score in the assay with Albumin (Bos taurus) was -1.43; in assay [2], 0.0306; in [3], -0.199; in assay [4], -0.291; in assay [5], -0.462; in assay [6], -0.328. Further, the composite z-score with Sam68 (KHDRBS1) was 0.34; in assay [7] it was 0.946; in assay [8], -0.353; in assay [9], 0.0289; in assay [10], 0.258; in [11], -0.702. Moreover, the composite z-score was -1.13 in assay [12]; 0.779 in assay [13]; 0.889 in [14]; 1.15 in the assay with Lefty1; -1.37 in assay [16]. Also, the composite Z-score in assay [1] is 0.605 (inactive). The z-score is 0.215 in assay [15] and -0.0167 (inactive) in assay [17].
`COC(=O)[C@H](C)NC(=O)CCC1CC(OC(=O)NCc2ccc3c(c2)OCO3)CC2(CCCC(COC(=O)NCCC(C)C)O2)O1` (stereo not given in full): the composite z-score with Albumin (Bos taurus) is 0.492; in assay [2], 0.0488; in assay [3], -0.114; in assay [4], 0.226; in [5], 0.891; in [6], -0.308. In addition, the composite z-score turned out to be 1.31 with Sam68 (KHDRBS1); 0.0784 in assay [7]; 0.0667 in [8]; 0.363 in [9]; 0.63 in [10]; 0.73 in assay [11]. Further, the composite z-score is 0.87 in [12]; 0.831 in assay [13]; 0.531 in assay [14]; 1.25 in the assay with Lefty1; 0.0551 in assay [16]. Moreover, in assay [1], the composite Z-score is -0.436 (inactive). The z-score in [15] is -0.822; in [17], 0.977 (inactive).
As for `COC(=O)[C@H](C)NC(=O)CCC1CC(OC(=O)NCc2cccc3ccccc23)CC2(CCCC(COC(=O)NCCC(C)C)O2)O1` (stereo not given in full), the composite z-score is 0.168 with Albumin (Bos taurus); -0.095 in assay [2]; -0.124 in [3]; 0.24 in [4]; 1.01 in [5]; 0.127 in assay [6]. For the same molecule, the composite z-score in the assay on Sam68 (KHDRBS1) was 0.997; in assay [7], 0.229; in assay [8], -0.087; in assay [9] it was 0.164; in [10] it was 1.18; in [11], 0.287. In addition, the composite z-score is -1.15 in [12]; 0.295 in assay [13]; 0.803 in assay [14]; 0.36 in the assay on Lefty1; 0.268 in assay [16]. Also, in assay [1], the composite Z-score is 0.559 (inactive). Also, the z-score in [15] is 0.95; in assay [17] it was 0.652 (inactive).
For the molecule `CCN1C(=O)[C@H]2[C@H]3[C@H](O)[C@H](O)CC(=NO[C@@H](C)c4cc(-c5c(C)cc(C)cc5C)no4)[C@@H]3CC[C@H]2C1=O`, the composite z-score with Albumin (Bos taurus) was 0.581; in assay [2], 0.051; in assay [3] it was -0.0562; in assay [4], 0.465; in assay [5] it was 1.11; in assay [6], 0.693. The composite z-score was 1.3 with Sam68 (KHDRBS1); 0.333 in assay [7]; 1.02 in assay [8]; -0.185 in assay [9]; 0.918 in [10]; 0.23 in assay [11]. For the same molecule, the composite z-score in [12] was determined as 0.813; in assay [13], 0.809; in [14], 1.08; in the assay with Lefty1, 0.922; in assay [16] it was 1.01. The composite Z-score in [1] is -0.0662 (inactive). For the same molecule, the figures for the z-score in assay [15] and in assay [17] were 0.474 and 1.06 (inactive), respectively.
With `CO[C@@H](C(C)C)[C@@H](C)C1OC(=O)CC1O` (stereo not given in full), the composite z-score with Albumin (Bos taurus) was -0.145; in [2], -0.159; in [3], -0.166; in assay [4], -0.169; in assay [5], -0.18; in [6], -0.542. The composite z-score in the assay on Sam68 (KHDRBS1) was -0.22; in [7], -0.598; in assay [8] it was -0.347; in [9], -0.647; in assay [10] it was -0.579; in [11] it was 0.0539. Moreover, the composite z-score is -1.29 in assay [12]; -0.989 in assay [13]; -0.278 in [14]; -0.633 with Lefty1; -0.282 in assay [16]. Also, in [1], the composite Z-score was 0.0923 (inactive). In addition, the results for the z-score in [15] and in assay [17] were 0.000179 and 0.159 (inactive), respectively.
